The supplement of paper PMC12645437, “Orthogonal IMiD-Degron Pairs Induce Selective Protein Degradation in Cells” (ACS Chemical Biology, 2025)
Over roughly 8,300 sequences, “log2 fold change of degron read counts, EGFP-low vs EGFP+ sorted cells (limma voom), compound-induced degradation” has its median near -1.1; the highest 2% begin near 3.2. For the sample, the highest values were picked, then their nearest neighbours and some sequences at random.

T1: CRBN, Q96SW2
T1 chain: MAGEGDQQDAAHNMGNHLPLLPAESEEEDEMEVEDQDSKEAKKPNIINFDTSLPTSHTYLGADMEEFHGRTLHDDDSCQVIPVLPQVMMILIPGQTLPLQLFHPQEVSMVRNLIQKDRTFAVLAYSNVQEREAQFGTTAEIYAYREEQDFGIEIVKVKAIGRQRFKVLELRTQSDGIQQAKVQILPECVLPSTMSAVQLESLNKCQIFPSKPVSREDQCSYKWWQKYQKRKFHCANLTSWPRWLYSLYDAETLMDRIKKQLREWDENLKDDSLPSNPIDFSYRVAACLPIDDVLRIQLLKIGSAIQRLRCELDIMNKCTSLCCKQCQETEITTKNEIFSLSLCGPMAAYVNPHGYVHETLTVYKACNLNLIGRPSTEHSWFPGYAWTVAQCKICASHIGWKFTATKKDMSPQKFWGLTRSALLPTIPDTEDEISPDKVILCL


Target: T1, CRBN, Q96SW2
Assay: log2 fold change of degron read counts, EGFP-low vs EGFP+ sorted cells (limma voom), compound-induced degradation; higher = more compound-induced degradation of the degron-EGFP fusion; degrons are variants of IKZF1/3 zinc finger 2; compound dose not given here
Details: Jurkat, 18 h
Protocol: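 Pooled library of 8380 IKZF3 ZF2 degron mutants (positions 146-167 varied within the IKZF3 130-189 degron; only the varied core is printed, flanks not printed) fused to EGFP with IRES-mCherry, lentivirally expressed in Jurkat cells. mCherry+ cells were treated with one IMiD compound for 18 h (dose not stated) and FACS-sorted into EGFP-low and EGFP+ populations. Degron sequences were counted by NGS, and log2FC (EGFP-low vs EGFP+) was estimated by limma voom over 3 biological replicates.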

[1] = compound: compound 19 (5-tert-butyl-thalidomide)
[2] = compound: compound 22 (5-morpholino-thalidomide)
[3] = compound: compound 33 (diphenyl IMiD analogue)
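Also: pooled lentiviral library of zinc finger degron-EGFP fusions in mCherry-positive Jurkat cells, FACS-sorted after compound exposure, with degron abundance counted by next-generation sequencing.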

Sequence	log2 fold change of degron read counts [1]	log2 fold change of degron read counts [2]	log2 fold change of degron read counts [3]	log2 fold change of degron read counts (compound: thalidomide)
FDCEVCGAYFTQKGNLLRHIKL [46F_47D_49E_50V_52G_53A_54Y_55F_67L_, Q9UKT9]	-0.638	-1.5	-0.115	-0.462
LVCNQCGFTCTQKGNLLRHIKL [46L_47V_49N_50Q_52G_53F_54T_55C_67L_, Q9UKT9]	-2.33	-3.26	-0.847	-1.21
FLCNQCGHSFTQKGNLLRHIKL [46F_47L_49N_50Q_52G_53H_54S_55F_67L_, Q9UKT9]	-2.63	-2.99	-3.12	-2.74
FACEICGRIFTQKGNLLRHIKL [46F_47A_49E_50I_52G_53R_54I_55F_67L_, Q9UKT9]	0.366	-1.59	-1.49	-1.01
FVCDICGANFTQKGNLLRHIKL [46F_47V_49D_50I_52G_53A_54N_55F_67L_, Q9UKT9]	-0.564	1.47	0.815	1.12
FKCPICGRQFTQKGNLLRHIKL [46F_47K_49P_50I_52G_53R_54Q_55F_67L_, Q9UKT9]	-2.24	-2.58	-2.12	-0.821
LCCPICGFSCTQKGNLLRHIKL [46L_47C_49P_50I_52G_53F_54S_55C_67L_, Q9UKT9]	2.83	3.15	3	3.11
LFCPICGFSCTQKGNLLRHIKL [46L_47F_49P_50I_52G_53F_54S_55C_67L_, Q9UKT9]	3.55	3.56	2.79	2.78
LNCPICGFSCTQKGNLLRHIKL [46L_47N_49P_50I_52G_53F_54S_55C_67L_, Q9UKT9]	2.9	2.01	1.38	2
LRCPICGFSCTQKGNLLRHIKL [46L_47R_49P_50I_52G_53F_54S_55C_67L_, Q9UKT9]	2.24	1.9	2.44	2.71
LFCPICGFECTQKGNLLRHIKL [46L_47F_49P_50I_52G_53F_54E_55C_67L_, Q9UKT9]	2.8	2.89	1.47	0.989
LVCPICGFSCTQKGNLLRHIKL [46L_47V_49P_50I_52G_53F_54S_55C_67L_, Q9UKT9]	2.25	3.63	2.38	3.59
FQCEICGRNFTQKGNLLRHIKL [46F_47Q_49E_50I_52G_53R_54N_55F_67L_, Q9UKT9]	-2.38	-2.7	-0.772	0.915
FACPQCGAHFTQKGNLLRHIKL [46F_47A_49P_50Q_52G_53A_54H_55F_67L_, Q9UKT9]	0.167	-2	-1.13	-1.72
FRCPQCGAYFTQKGNLLRHIKL [46F_47R_49P_50Q_52G_53A_54Y_55F_67L_, Q9UKT9]	-1.85	-1.73	-0.273	-0.427
FTCNICGAPFTQKGNLLRHIKL [46F_47T_49N_50I_52G_53A_54P_55F_67L_, Q9UKT9]	2.03	3.03	2.21	2.73
FECNICGAPFTQKGNLLRHIKL [46F_47E_49N_50I_52G_53A_54P_55F_67L_, Q9UKT9]	0.92	-1.22	0.793	1.96
FNCNICGAPFTQKGNLLRHIKL [46F_47N_49N_50I_52G_53A_54P_55F_67L_, Q9UKT9]	3.04	1.9	0.574	0.97
FLCNICGAPFTQKGNLLRHIKL [46F_47L_49N_50I_52G_53A_54P_55F_67L_, Q9UKT9]	1.46	1.8	2.1	2.49
FYCNICGAPFTQKGNLLRHIKL [46F_47Y_49N_50I_52G_53A_54P_55F_67L_, Q9UKT9]	3.87	3.54	2.43	1.04
FVCNICGAPFTQKGNLLRHIKL [46F_47V_49N_50I_52G_53A_54P_55F_67L_, Q9UKT9]	1.87	3.32	2.44	3.33
FRCNICGAPFTQKGNLLRHIKL [46F_47R_49N_50I_52G_53A_54P_55F_67L_, Q9UKT9]	2.88	3.49	3.05	3.38
FVCNQCGAPFTQKGNLLRHIKL [46F_47V_49N_50Q_52G_53A_54P_55F_67L_, Q9UKT9]	-1.48	0.603	-0.000403	0.468
FICNICGAPFTQKGNLLRHIKL [46F_47I_49N_50I_52G_53A_54P_55F_67L_, Q9UKT9]	1.31	3.43	2.32	2.76
FRCEICGRPFTQKGNLLRHIKL [46F_47R_49E_50I_52G_53R_54P_55F_67L_, Q9UKT9]	-0.208	1.72	2.22	2.06
FNCPICGHTFTQKGNLLRHIKL [46F_47N_49P_50I_52G_53H_54T_55F_67L_, Q9UKT9]	-2.31	-2.29	-2.08	-2.24
FFCEICGRSFTQKGNLLRHIKL [46F_47F_49E_50I_52G_53R_54S_55F_67L_, Q9UKT9]	0.599	0.147	-0.0546	-0.893
FNCEQCGACFTQKGNLLRHIKL [46F_47N_49E_50Q_52G_53A_54C_55F_67L_, Q9UKT9]	-1.28	-2.78	-2.07	-2.41
